The list is not random: actives were taken first. Their share in the collection is about 1.6%.
UBC9 SUMO inh – SUMOylation inhibition | P63279 | HTRF SUMOylation assay, SAE1/SAE2 + UBC9, in vitro | 290,000 compounds, 0.36% hits | inhibition, % at 35 µM | AID 2006; in the data active = inhibition above about 50%, passing the limit was not always enough
NSD2 inh – NSD2 (human) methyltransferase inhibition; O96028; NSD2 peptide methylation, AlphaScreen, 120 min; inhibition, % at 12.5 µM; 310,000 compounds, 0.54% hits; in the data active = inhibition above about 50%
SIRT5 block – blocks human SIRT5 desuccinylation of peptide. Q9NXA8. Purified SirT5, succinyl-peptide AMC, trypsin-coupled fluorescence. inhibition, % at 15 µM. 330,000 compounds, 1.1% hits; in the data active = inhibition above about 15%
Target sequence (Q9NXA8 whole entry, looked up): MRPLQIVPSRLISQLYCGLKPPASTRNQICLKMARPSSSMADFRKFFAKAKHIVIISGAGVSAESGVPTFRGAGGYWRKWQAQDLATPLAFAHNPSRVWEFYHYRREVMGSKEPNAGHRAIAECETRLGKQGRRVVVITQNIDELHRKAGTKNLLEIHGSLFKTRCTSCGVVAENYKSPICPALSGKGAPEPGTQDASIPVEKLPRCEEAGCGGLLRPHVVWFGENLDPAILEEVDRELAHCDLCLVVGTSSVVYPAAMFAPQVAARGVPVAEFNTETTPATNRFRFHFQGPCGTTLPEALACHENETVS
Casp6 inh – inhibitors of human caspase-6; P55212; AID 686996; purified caspase-6, Z-VEID-R110 cleavage fluorescence; 350,000 compounds, 0.53% hits; inhibition, % at 12.5 µM;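 active = mean inhibition across replicates at least about 35%, with every replicate also reaching that limit, limit read from the data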;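 also: 0% = median of neutral control wells and 100% = no fluorescence left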
Target sequence (P55212 24-179 limits assumed): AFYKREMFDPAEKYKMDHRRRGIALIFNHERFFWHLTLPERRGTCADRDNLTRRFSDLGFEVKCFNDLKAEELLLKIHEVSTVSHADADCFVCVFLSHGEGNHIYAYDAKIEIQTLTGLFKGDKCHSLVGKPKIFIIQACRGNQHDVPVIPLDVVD
Target sequence (P55212 194-293 limits assumed): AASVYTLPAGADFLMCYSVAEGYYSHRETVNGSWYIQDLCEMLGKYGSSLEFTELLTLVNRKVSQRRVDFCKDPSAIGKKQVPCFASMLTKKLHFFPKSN
Active calls of the source: *; x = not tested or not shown.

SMILES	UBC9 SUMO inh	NSD2 inh	SIRT5 block	Casp6 inh
Cc1ccc(-c2ccc3c(c2)O[C@@H](CN(C)C)[C@H](C)CN([C@@H](C)CO)S3(=O)=O)cc1	x	x	-3	-3
CC(C)CC#Cc1ccc2c(c1)O[C@H](CN(C)C(=O)C1CCC1)[C@@H](C)CN([C@@H](C)CO)S2(=O)=O	x	x	6	3
O=C(NCC[C@@H]1CC[C@H](NC(=O)c2ccc3c(c2)OCO3)[C@@H](CO)O1)Nc1cc(F)ccc1F	x	x	-1	-2
COC(=O)C1=CN(c2ccc(F)cc2)C=C(C(=O)OC)C1c1ccc([N+](=O)[O-])cc1	9	7	-2	3
COc1ccc2c3c([nH]c2c1)[C@@H](CO)N(C(C)=O)CC31CN(Cc2cc(-c3ccccc3)on2)C1	x	x	0	2
CCCCCC(=O)Nc1cc(S(=O)(=O)O)cc2cc(S(=O)(=O)O)cc(O)c12	x	105*	36*	98*
CCOC(=O)C1=C(COC(=O)/C=C/c2ccco2)NC(=O)NC1C (stereo unspecified)	x	10	2	61*
CSc1nc(SCC(=O)NCc2ccco2)c2sc3nc(C(C)C)c4c(c3c2n1)CCC4	x	2	x	x
C[C@@H]1CN([C@@H](C)CO)C(=O)Cc2cc(NC(=O)NC3CCCCC3)ccc2O[C@@H]1CN(C)S(=O)(=O)c1ccccc1	x	x	0	0
CCCC#Cc1ccc2c(c1)O[C@H](CN(C)C(=O)Nc1ccc(OC)cc1)[C@@H](C)CN([C@H](C)CO)S2(=O)=O	x	x	13	-2
COc1cc(/C=C2/C(=O)NN(c3ccc(Cl)c(Cl)c3)C2=O)cc([N+](=O)[O-])c1O	13	33	22*	x
CNC(=O)C[C@@H]1CC[C@H]2[C@@H](COC[C@H](O)CN2Cc2ccc(C(F)(F)F)cc2)O1	x	x	-2	0
CN1c2ccc(C#Cc3cccnc3)cc2[C@H]2[C@H](CCN2S(=O)(=O)c2ccccc2F)[C@@H]1CO	x	x	-3	0
COc1ccc2c(c1)c(CC(=O)Nc1cccc(S(N)(=O)=O)c1)c(C)n2C(=O)c1ccc(Cl)cc1	9	7	17*	0
Cc1ccc(S(=O)(=O)Nc2ccc3c(c2)C(=O)N([C@@H](C)CO)C[C@H](C)[C@H](CN(C)S(=O)(=O)c2cccs2)OCCCC[C@@H](C)O3)cc1	x	x	18*	-1
CCC(=O)N1C[C@H](C)[C@H](OC)CN(C)C(=O)c2cc(NC(=O)c3ccc(F)cc3)ccc2OC[C@@H]1C	x	x	3	4
O=C(NC1CCCC1)N1CC2(C1)[C@@H](c1ccccc1)[C@@H](CO)N2CC1CCOCC1	x	x	-2	2
COc1ccc(S(=O)(=O)Nc2ccc3c(c2)C(=O)N([C@@H](C)CO)C[C@@H](C)[C@@H](CN(C)S(=O)(=O)c2cccs2)OCCCC[C@H](C)O3)cc1	x	x	23*	1
C/C=C/c1ccc([C@H]2[C@@H](CO)N(C(=O)C3CC3)[C@H]2CN(C)S(C)(=O)=O)cc1	x	x	-2	2
CC(=O)Nc1ncc2c(n1)CC(c1ccco1)CC2=O (stereo unspecified)	-13	1	16*	3
CN(C)c1ccc(/C=C2\SC(=O)N(CC(O)Cn3c4ccccc4c4ccccc43)C2=O)cc1 (stereo unspecified)	30	-2	x	x
C[C@@H]1CN([C@H](C)CO)C(=O)c2cc(NS(=O)(=O)c3ccc(F)cc3)ccc2O[C@@H](C)CCCCO[C@@H]1CN(C)S(=O)(=O)c1ccc(Cl)cc1	x	x	26*	-1
CC(=O)c1ccc(S(=O)(=O)Nc2c(C)nn(C)c2C)cc1	x	10	-2	43*
Cc1cccc(CN(C)C[C@@H]2OCc3cnnn3CCCC(=O)N([C@H](C)CO)C[C@@H]2C)c1	x	x	15*	-1
O=C(C[C@@H]1C[C@H]2c3cc(NC(=O)NC4CCCCC4)ccc3O[C@H]2[C@@H](CO)O1)NCc1ccccn1	x	x	-3	0
SMILES	UBC9 SUMO inh	NSD2 inh	SIRT5 block	Casp6 inh
C[C@@H]1CN([C@H](C)CO)C(=O)c2ccccc2-c2ccccc2CO[C@H]1CN(C)C(=O)Nc1ccccc1C(F)(F)F	x	x	x	1
Cc1ccc(NC(=O)CCC(=O)c2cccs2)cc1F	4	-6	101*	-4
COc1ccc(S(=O)(=O)N(C)C[C@@H]2Oc3c(NC(=O)NC(C)C)cccc3C(=O)N([C@@H](C)CO)C[C@H]2C)cc1	x	x	5	-1
Cc1noc(C)c1NC(=O)N(C)C[C@@H]1Oc2ccc(NS(=O)(=O)c3ccc(Cl)cc3)cc2CC(=O)N([C@H](C)CO)C[C@@H]1C	x	x	4	0
O=C(COC(=O)c1ccc([N+](=O)[O-])o1)Nc1ccc(N2CCOCC2)cc1	x	2	-3	34
CC12CC(c3ccccc3O1)C(/C(N)=N/NC(=O)c1ccc(F)cc1)C(=O)N2 (stereo unspecified)	-10	x	16*	-1
C[C@@H]1CN([C@H](C)CO)S(=O)(=O)c2ccc(/C=C/c3ccccc3)cc2O[C@H]1CN(C)C(=O)Nc1ccc(F)cc1	x	x	-3	-2
COc1ccccc1S(=O)(=O)N(C)C[C@H]1Oc2cc(C#CCC3CCCC3)ccc2S(=O)(=O)N([C@@H](C)CO)C[C@@H]1C	x	x	19*	0
O=C(Nc1ccccc1Cc1ccccc1)c1ccccc1NS(=O)(=O)c1ccc(Cl)s1	58*	8	x	x
O=C(C[C@H]1CC[C@@H](NS(=O)(=O)c2cccc(F)c2)[C@H](CO)O1)N1CCCCC1	x	x	-5	0
C[C@H]1CN([C@@H](C)CO)C(=O)c2cc(C#CCN(C)C)cnc2O[C@H]1CN(C)Cc1cccc(F)c1	x	x	-1	-4
C[C@H]1CCCCO[C@@H](CN(C)C(=O)CCCN(C)C)[C@@H](C)CN([C@@H](C)CO)C(=O)c2cc(NS(=O)(=O)c3ccccc3)ccc2O1	x	x	-7	-14
C[C@H](CO)N1C[C@H](C)[C@H](CN(C)Cc2ccc(Oc3ccccc3)cc2)Oc2ccc(NS(=O)(=O)c3ccccc3)cc2CC1=O	x	x	12	52*
COc1ccc(C(=O)Nc2c3c(nn2-c2ccc([N+](=O)[O-])cc2)CS(=O)(=O)C3)cc1	16	-5	5	3
NC1=NN=C(c2ccc3c(c2)OCCO3)CS1	6	4	15*	1
C[C@H](O)C#Cc1ccc2c(c1)O[C@@H](CN(C)C(=O)Nc1ccccc1)[C@@H](C)CN([C@@H](C)CO)S2(=O)=O	x	x	-6	-5
CCOc1ccccc1N(CC(=O)Nc1ccc(OC)c(OC)c1)S(=O)(=O)c1ccccc1	-6	1	-2	-1
CC1CC(C)CN(C(=O)COC(=O)C2CCN(S(=O)(=O)c3c(Cl)cccc3Cl)CC2)C1 (stereo unspecified)	x	-2	11	0
O=C(N=C1SC2CS(=O)(=O)CC2N1c1ccc(F)cc1F)C1CC1 (stereo unspecified)	x	1	17*	2
Cc1ccc(NC(=O)c2ocnc2C)cc1Cl	-38	-4	-2	59*
COc1ccc(S(=O)(=O)N(C)C[C@H]2OCCCC[C@@H](C)Oc3ccc(NS(=O)(=O)c4ccc(F)cc4)cc3C(=O)N([C@@H](C)CO)C[C@H]2C)cc1	x	x	18*	1
C[C@H](CO)N1C[C@H](C)[C@@H](CN(C)S(=O)(=O)c2ccc(Cl)cc2)OCCCC[C@H](C)Oc2ccc(NC(=O)Nc3cccc4ccccc34)cc2C1=O	x	x	9	2
Cc1ccccc1NS(=O)(=O)c1ccc(C(=O)NCC2CCCO2)cc1 (stereo unspecified)	x	1	19*	-6
